Laboratory results reported in PubChem BioAssay AID493231 (Broad Institute, 2011).
Potency and affinity values are given separately. The source made the active and inactive calls. The rule behind the calls is not given here.

Target: Acyl-homoserine lactone acylase PvdQ (Pseudomonas aeruginosa (strain ATCC 15692 / DSM 22644 / CIP 104116 / JCM 14847 / LMG 12228 / 1C / PRS 101 / PAO1)) (UniProt Q9I194)
Experiment: PvdQ acylase enzyme activity blockers – biochemical, fluorescence, plate reader and imaging, cherry-picks, dose response (AID 493231);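 note: more negative values mean stronger inhibition of the acylase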
Details: purified PvdQ acylase, fluorogenic substrate; series mostly up to 10 µM

Chain of Acyl-homoserine lactone acylase PvdQ (Pseudomonas aeruginosa (strain ATCC 15692 / DSM 22644 / CIP 104116 / JCM 14847 / LMG 12228 / 1C / PRS 101 / PAO1)) (Q9I194 whole entry, looked up): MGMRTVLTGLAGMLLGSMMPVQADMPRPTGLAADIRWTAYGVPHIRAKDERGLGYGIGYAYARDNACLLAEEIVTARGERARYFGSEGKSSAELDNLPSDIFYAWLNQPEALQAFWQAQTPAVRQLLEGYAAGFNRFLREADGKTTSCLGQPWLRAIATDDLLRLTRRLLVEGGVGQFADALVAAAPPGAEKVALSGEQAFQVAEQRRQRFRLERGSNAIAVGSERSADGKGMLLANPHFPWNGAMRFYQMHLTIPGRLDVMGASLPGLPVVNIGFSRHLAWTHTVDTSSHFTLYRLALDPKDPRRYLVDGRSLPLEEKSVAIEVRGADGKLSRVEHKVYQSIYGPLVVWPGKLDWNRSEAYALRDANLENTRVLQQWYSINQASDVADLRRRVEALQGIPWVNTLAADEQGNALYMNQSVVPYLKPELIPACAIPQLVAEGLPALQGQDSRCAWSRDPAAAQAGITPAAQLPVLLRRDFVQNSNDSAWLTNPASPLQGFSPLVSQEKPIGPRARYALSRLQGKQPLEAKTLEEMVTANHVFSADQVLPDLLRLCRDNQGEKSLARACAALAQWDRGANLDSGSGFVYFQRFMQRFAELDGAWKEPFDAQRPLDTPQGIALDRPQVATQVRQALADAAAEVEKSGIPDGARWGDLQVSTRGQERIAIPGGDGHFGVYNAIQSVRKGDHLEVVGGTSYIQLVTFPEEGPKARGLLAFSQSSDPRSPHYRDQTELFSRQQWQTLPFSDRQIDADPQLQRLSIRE

outcome, inactive:
Cc1ccc(C(=O)/C=C/Nc2cccc([N+](=O)[O-])c2)o1, COc1ccc(CCNC(=O)c2cccc(S(=O)(=O)N3CCc4ccccc4C3)c2)cc1, O=C(CSc1n[nH]c(=O)n1Cc1ccco1)c1ccc2c(c1)OCCO2, CN(C)CCCN(Cc1cc2cc3c(cc2[nH]c1=O)OCO3)C(=S)Nc1cccc(Cl)c1, CCOC(=O)/C(C#N)=C/c1c(N2CCCCCC2)nc2ccccn2c1=O, CCOc1ccccc1NC(=S)N1CCC(NC(=O)NC23CC4CC(CC(C4)C2)C3)CC1, CCN(c1ccc(NC(=O)CCNC(=O)c2ccco2)cc1)C(C)C, COc1ccc(OCCSc2nc3ccccc3n2CCC(=O)O)cc1, O=C1N(c2ccccc2)C[C@@H]2C[C@@H](c3cc4ccccc4o3)N3CCC[C@@]123, Nc1nc(-c2ccc(Cl)cc2)nn1C(=O)c1ccco1, NC(=O)c1oc2ccccc2c1NC(=O)Cc1ccccc1, Cc1ccc(Nc2nc(-c3sc(C)nc3C)cs2)cc1, Cc1ccc2[nH]c(=O)c3cc(C(=O)NC(C)C)sc3c2c1, COC(=O)c1ccccc1NC(=O)CN1CCC(NC(=O)c2ccc(C)cc2)CC1, CN=C1S/C(=C\c2ccc(SC)cc2)C(=O)N1C, CC(C)CCN(CCC(C)C)C(CO)(CO)CO, COc1ccc(-c2nn(-c3ccccc3)cc2/C=C2/SC(=S)N(CCC(=O)O)C2=O)cc1, N#Cc1cc([N+](=O)[O-])ccc1Oc1cccc(/C=N/NC(=O)c2ccc(Cl)cc2)c1, c1ccc2sc(-c3ccc4c(c3)OCO4)nc2c1, Cc1cc(NC(=O)c2ccc(Br)c([N+](=O)[O-])c2)no1, O=C(NCCCn1ccnc1)c1nn2c(C(F)(F)F)cc(-c3ccccc3)nc2c1Cl, c1ccc(CCc2ccccn2)cc1, CC(=O)c1ccc(NC(=S)N2CCCC(CO)C2)cc1 (stereo unspecified), O=C1C=C(c2ccccc2)OC(c2ccccc2)O1 (stereo unspecified), CCCSC1=C(C#N)C(c2ccc(OC)cc2)C2=C(CC(C)(C)CC2=O)N1 (stereo unspecified), CCN(c1ccccc1)S(=O)(=O)c1cc(C(=O)Nc2ccccc2Cl)ccc1F, Cc1ccccc1OCCSc1nnc(-c2ccncc2)n1C, COc1ccc(C2NCCc3c2[nH]c2ccccc32)cc1COc1ccc(F)cc1 (stereo unspecified), Cn1c(=O)c2c(ncn2CC(=O)OCC(=O)NCc2ccc(Cl)cc2)n(C)c1=O, Cc1cc(C)nc(NS(=O)(=O)c2ccc(NC(=O)c3ccc(N4C(=O)CCC4=O)cc3)cc2)n1, Clc1ccc2nc(-c3ccc4c(c3)OCO4)cn2c1, OC(CN1CCOCC1)Cn1c(-c2cccc(Cl)c2)nc2ccccc21 (stereo unspecified), c1ccc(-c2cnc(C3CCCCC3)o2)cc1, CN(C)C(=O)Nc1ccccc1, CCOC(=O)CC(NC(=O)c1ccco1)c1ccccc1Cl (stereo unspecified), COc1cccc(Nc2nc(Nc3ccc(Cl)c(C(=O)O)c3)nc(C)c2[N+](=O)[O-])c1
